Only some compounds are listed: those with a hit (about 3.9% of all), similar ones and a draw of the others.
FH mod = Identification of activators of human fumarate hydratase by quantitative high-throughput screening. Potency, µM (highest dose often 79.9 µM), most hits filed as inhibitors. 54,000 tested, 0.22% active. FH coupled MDH/diaphorase resazurin fluorescence, 15 min; further: the screen sought activators but most active calls are inhibition curves; nearly all actives have a fitted effect of over 45% in size
NTMT1 inh = blocks human N-terminal methyltransferase 1 activity | Q9BV86 | NTMT1 MTase-Glo SAH luminescence, purified enzyme | Potency, µM (highest dose often 114 µM), usual class: inhibitors | 59,000 tested, 2.5% active | AID 1645870; further: nearly all actives have a fitted effect of over 65% in size
Target sequence (Q9BV86 whole entry, looked up): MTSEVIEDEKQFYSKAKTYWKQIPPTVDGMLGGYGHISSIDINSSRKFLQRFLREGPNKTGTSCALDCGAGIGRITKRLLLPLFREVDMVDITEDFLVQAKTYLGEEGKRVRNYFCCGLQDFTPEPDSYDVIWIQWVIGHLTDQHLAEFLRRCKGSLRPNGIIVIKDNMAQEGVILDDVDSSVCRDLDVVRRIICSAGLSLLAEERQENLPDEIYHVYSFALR
p53null 39C kill = kills p53 null cells at the nonpermissive temperature; H1299 p53-null (neo) cells, 39C, ATPlite viability, 24 h; Potency, µM (doses to about 46.1 µM), hits mostly cytotoxic; 55,000 tested, 0.97% active; further: nearly all actives have a fitted effect of over 50% in size
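Temperature-shift cytotoxicity format: compound titrations on p53-null or A138V-expressing H1299 cells held 24 hr at 39C, cell ATP then measured, AC50 from Hill model.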
GALC G270D act = galactocerebrosidase G270D activity enhancement, cell-based; P54803; 145M-Twi-hGALC-G270D cells (Twitcher mouse brain line with human GALC G270D), HMU-beta-Gal fluorescence, 48 h; Potency, µM (titrated, usually from 57.5 µM), most hits filed as activators; 45,000 tested, 0.1% active; AID 1159614; further: nearly all actives have a fitted effect of over 65% in size
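Mutant human GALC (G270D), stably expressed in a Twitcher mouse brain cell line lacking endogenous GALC, is measured in live-treated cells via 6-hexadecanoylamino-4-methylumbelliferyl-β-galactoside hydrolysis (0.1 mM final, pH 5.2) with fluorescent detection.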
p53null 32C tox = selectivity test: cytotoxicity in p53 null cells, permissive temperature. 55,000 tested, 0.62% active. H1299-neo p53 null cells, ATP luminescence, 24 h, 32C. Potency, µM (top dose mostly 46.1 µM), usual class: cytotoxic; further: nearly all actives have a fitted effect of over 55% in size
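H1299-neo (p53-null) cells, 600/well, were pre-incubated overnight at 37C, then exposed to compounds at up to 46 uM for 24 hr at 32C. Viability was measured as ATP content by luminescence, and AC50 values came from Hill fits.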
GPR32 ag = activates human resolvin D1 receptor GPR32. 48,000 tested, 2.5% active. CHO-K1 GPR32 beta-arrestin PathHunter luminescence, 90 min; zero percent set by DMSO-only wells. activation, % at 76.9 µM;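 active means activation of at least 60% and not above a set upper limit, about 1 call in 100 departs from these limits; inconclusive means activation of 40% to 60%, or above that upper limit; inactive means activation under 40%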
Target sequence (O75388 whole entry, looked up): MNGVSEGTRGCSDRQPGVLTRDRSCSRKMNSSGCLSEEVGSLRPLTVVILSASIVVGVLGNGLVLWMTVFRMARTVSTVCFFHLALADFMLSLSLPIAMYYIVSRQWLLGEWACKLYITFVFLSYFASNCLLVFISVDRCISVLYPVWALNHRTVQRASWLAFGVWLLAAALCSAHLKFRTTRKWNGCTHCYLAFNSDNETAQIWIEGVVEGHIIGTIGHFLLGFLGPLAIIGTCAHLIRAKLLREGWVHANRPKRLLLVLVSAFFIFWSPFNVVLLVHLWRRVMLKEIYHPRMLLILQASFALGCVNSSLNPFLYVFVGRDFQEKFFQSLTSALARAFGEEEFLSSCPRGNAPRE
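Using DMSO wells as EC0, agonist-induced signal was taken as chemiluminescence from beta-Gal reconstituted upon beta-arrestin recruitment to GPR32 in CHO-K1 cells after 90 min compound treatment.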
Each line names hits and unclear results; the compound was inactive in the other large screens; [ ] = dose if it differs, or a comment. Unless noted, the call rests on the fitted dose curve; in most records, active means well fitted curve in the direction sought with a large enough effect; inconclusive means small, poorly fitted or top-dose-only effect, or another doubt; inactive means no such curve, though single readings can be large; an effect the other way counts as inactive or inconclusive.

CC1=C(c2ccc(C(C)C)cc2)S(=O)(=O)N=C1N1CCC(C(=O)Nc2ccc(C)cc2)CC1	GPR32 ag inconclusive
O=C(COc1ccccc1)NCCc1csc(-c2ccc(F)cc2)n1	GPR32 ag 120.1
COc1ccccc1NC(=O)CSc1nnc(NC(=O)NC2CCCCC2)s1	p53null 39C kill inconclusive, p53null 32C tox inconclusive
O=S(=O)(c1ccc(Cl)cc1)N1CCN(c2ccnc3cc(Cl)ccc23)CC1	none (no result: p53null 39C kill, GALC G270D act, p53null 32C tox, GPR32 ag)
CCOc1ccc(CC(=O)NCCc2csc(-c3ccc(Cl)cc3)n2)cc1	GPR32 ag 87.7
COc1ccc(-c2cc(C(F)(F)F)nc(SCC(=O)NCCc3ccccc3)n2)cc1	none
Cc1c(Cl)cccc1-c1ccc(/C=C(\C#N)c2nc3ccccc3[nH]2)o1	p53null 39C kill 10µM, p53null 32C tox inconclusive
Cc1ccc(-n2ncc3c(N(C)Cc4ccccc4)ncnc32)cc1	p53null 32C tox 12.6µM
CC[C@@H]([C@H](C)O)n1ncn(-c2ccc(N3CCN(c4ccc(OC[C@@H]5CO[C@@](Cn6cncn6)(c6ccc(F)cc6F)C5)cc4)CC3)cc2)c1=O	GPR32 ag 68 (no result: p53null 39C kill, p53null 32C tox)
Cc1c(Cl)ccc2sc(N3CCN(C(=O)c4ccco4)CC3)nc12	GPR32 ag 85
CCc1cnn2c(NCc3ccc[n+]([O-])c3)cc(N3CCCCC3CCO)nc12 (stereo not drawn)	none (no result: p53null 39C kill, GALC G270D act, p53null 32C tox, GPR32 ag)
CCOc1ccc(C(=O)N2CCN(Cc3cc(=O)n4nc(-c5cccc(OC)c5)sc4n3)CC2)cc1	GPR32 ag 74.3
Cc1ccc(Cl)cc1NC(=O)c1ccc2snnc2c1	GPR32 ag 85.3
CCCCN(C)CCNC(=O)c1cc(-c2ccc(Cl)s2)nc2ccccc12	p53null 39C kill 13µM
Cc1cnc(NC(=O)CSc2nnc(-c3ccccc3)o2)s1	p53null 39C kill 14.1µM, p53null 32C tox inconclusive (no result: FH mod, NTMT1 inh, GALC G270D act, GPR32 ag)
CCOc1ccc(CC(=O)NCCc2csc(-c3ccc(C)cc3)n2)cc1	none
Cc1c(C(=O)OC[C@H]2CCCO2)[nH]c2c1C(=O)CC(c1ccco1)C2 (stereo partly drawn)	NTMT1 inh 50µM (no result: FH mod, p53null 39C kill, GALC G270D act, p53null 32C tox, GPR32 ag)
COc1ccc2c(c1)CCc1c(C(=O)Nc3cnn(Cc4ccc(Cl)cc4Cl)c3)noc1-2	FH mod inconclusive, NTMT1 inh inconclusive
Cc1ccc(-c2nc3sc(CCNC(=O)c4ccco4)c(C)n3n2)cc1	p53null 39C kill inconclusive, GPR32 ag 64.9
Cc1ccc(-c2c(C)n3c4c(=O)n(C)c(=O)n(C)c4nc3n2CCO)cc1	NTMT1 inh inconclusive, GPR32 ag inconclusive
CC(C)c1ccc(S(=O)(=O)c2nnn3c2nc(N2CCN(C)CC2)c2sccc23)cc1	none
CCOc1ccc(NC2SC(=O)N(Cc3ccccc3)C2=O)cc1 (stereo not drawn)	FH mod 39.8µM[activator]
CC(C)C(=O)N1c2nc(-c3ccco3)nn2C2(CCCCC2)[C@@H]2CCCC[C@@H]21	NTMT1 inh 89µM
CCCCCN1C(C(=O)c2ccccc2)=C(OC(=O)CC)c2ccccc2S1(=O)=O	FH mod inconclusive, p53null 39C kill inconclusive, p53null 32C tox inconclusive
CCc1cc(C(N)=O)ccc1-n1nc(C(C)C)c2c(-n3cnc(-c4cnn(C)c4)c3)ccnc21	none (no result: p53null 39C kill, GALC G270D act, p53null 32C tox, GPR32 ag)
CC(C)n1cnc2c(NCc3cccc(C(F)(F)F)c3)ncnc21	none (no result: p53null 39C kill, GALC G270D act, p53null 32C tox, GPR32 ag)
CCNC(=O)Nc1ncc(-c2cc(-c3c(C)cc(OC)cc3C)nc(-c3cnccn3)n2)s1	none (no result: p53null 39C kill, GALC G270D act, p53null 32C tox, GPR32 ag)
Cn1ncc2cc(-c3cnc(N)c(Cl)c3N3CCC4(CCNC4=O)CC3)ccc21	none (no result: p53null 39C kill, GALC G270D act, p53null 32C tox, GPR32 ag)
c1cc(NC2CCNCC2)nc(-c2cnc3ccccn23)c1	FH mod inconclusive, NTMT1 inh 45µM (no result: p53null 39C kill, GALC G270D act, p53null 32C tox, GPR32 ag)
Cc1cnc(NC(=O)c2cc(Oc3cnc(C(=O)N(C)C)nc3)c3cc(C)oc3c2)cn1	none (no result: FH mod, p53null 39C kill, GALC G270D act, p53null 32C tox, GPR32 ag)
CCc1ccc(C2=C(C)C(N3CCC(C(=O)Nc4ccc(F)cc4)CC3)=NS2(=O)=O)cc1	p53null 32C tox inconclusive, GPR32 ag 74.0
CC(=O)Nc1sc2c(c1-c1ccc3c(c1)CCO3)CCNC2	none (no result: FH mod, p53null 39C kill, GALC G270D act, p53null 32C tox, GPR32 ag)
Cc1ccc(Sc2ccc(N3CCC(C(=O)Nc4cc(C)cc(C)c4)CC3)nn2)cc1	p53null 32C tox inconclusive, GPR32 ag inconclusive
O=C(NC1CCCc2c1cnn2-c1ccc(F)cc1F)C1CC1 (stereo not drawn)	none (no result: FH mod, p53null 39C kill, GALC G270D act, p53null 32C tox, GPR32 ag)
CN(C)C/C=C/C(=O)Nc1cc2c(Nc3ccc(F)c(Cl)c3)ncnc2cc1O[C@H]1CCOC1	NTMT1 inh 3.2µM (no result: FH mod, p53null 39C kill, GALC G270D act, p53null 32C tox, GPR32 ag)
Cc1ccc(CNC(=O)c2ccc3c(c2)nc2n3CCCC2)cc1	none
Cc1cccc(N(C)C(=O)CCNS(=O)(=O)c2ccc3c(c2)CCN3C(=O)C2CC2)c1	GPR32 ag 71

Source: PubChem (National Center for Advancing Translational Sciences (NCATS))
